According to PubChem BioAssay:
Results with a measured potency or affinity are listed apart. Calls of active or inactive are those of the source. Cut-off not given; nearly all actives show IC50 up to about 0.91 µM.

The compounds below were run against Calcium-dependent protein kinase 4 (Plasmodium falciparum (isolate 3D7)) (UniProt Q8IBS5) (assay: PfCDPK4 kinase inhibitors, biochemical, TCAMS library (AID 1159588)). Conditions: recombinant PfCDPK4, Kinase-Glo ATP depletion luminescence.
Calcium-dependent protein kinase 4 (Plasmodium falciparum (isolate 3D7)), sequence (Q8IBS5 whole entry, looked up): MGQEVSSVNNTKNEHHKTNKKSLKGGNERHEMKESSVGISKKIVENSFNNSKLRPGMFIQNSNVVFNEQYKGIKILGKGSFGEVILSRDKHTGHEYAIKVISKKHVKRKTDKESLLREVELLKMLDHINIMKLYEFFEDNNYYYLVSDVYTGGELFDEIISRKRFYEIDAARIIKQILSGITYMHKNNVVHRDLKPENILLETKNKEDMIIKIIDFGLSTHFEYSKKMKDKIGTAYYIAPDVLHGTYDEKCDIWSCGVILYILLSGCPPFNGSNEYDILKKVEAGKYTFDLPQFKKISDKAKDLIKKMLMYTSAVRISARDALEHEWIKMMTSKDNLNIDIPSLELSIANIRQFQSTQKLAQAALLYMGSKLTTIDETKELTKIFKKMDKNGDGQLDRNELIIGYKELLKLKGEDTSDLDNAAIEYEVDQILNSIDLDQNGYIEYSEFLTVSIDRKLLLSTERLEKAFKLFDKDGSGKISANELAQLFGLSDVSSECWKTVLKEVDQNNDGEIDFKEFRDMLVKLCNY

SMILES	outcome
COc1cccc(C(=O)[C@H]2C[C@@H]2CN(C)CCC(O)c2ccc(Cl)c(Cl)c2)c1 (stereo not given in full)	inactive
Cc1ccc(Cn2ncc(N3CCC(N)CC3)c(Cl)c2=O)cc1NC(=O)Nc1ccc(-c2ccccc2)cc1	inactive
CN(C)Cc1ccc(O)c(-c2ccc(C(C)(C)C)cc2)n1	inactive
COc1cc2nc(NCCCN3CCCCC3)nc(NCc3ccccc3)c2cc1OC	inactive
CC(C)CCN1CCC(Oc2ccc(NC(=O)c3cccs3)cc2Cl)CC1	inactive
N#Cc1ccc(N[C@@H](CC2CCCCC2)C(=O)N[C@@H]2CCCc3ccccc32)c2ccccc12	inactive
Cc1ccc(NC(=O)c2ccc3ncccc3c2)cc1OC1CCN(Cc2ccc(F)cc2)CC1	inactive
CCOc1ccc(-c2nc(NC(=O)COc3ccc(OC)cc3)sc2C)cc1	inactive
O=C(Nc1ccc2c(c1)CCC2)c1ccc(CN2CCCN(Cc3cccc(O)c3)CC2)cc1	inactive
CN1CCN(c2ccnc3cc4c(cc23)N(C(=O)Nc2ccc(-c3ccncc3)c3ccccc23)CC4)CC1	inactive
Clc1ccc(OCCC2CCN(CCCCCCN3CCCCC3)CC2)cc1Cl	inactive
Cc1cc(N2CCCC2=O)ccc1-c1ccc(C(=O)N2CCC(Oc3cccc(Cl)c3)CC2)cc1	inactive
c1ccc(CCNCc2ccc(-c3cccc(CNc4ccc5ncccc5c4)c3)cc2)cc1	inactive
CC(C)(C)OC(=O)N1CCN(c2ccccc2NC(=O)c2cccc(C(F)(F)F)c2Oc2ccc(F)cc2)CC1	inactive
N#CCCN1CCN(Cc2ccc(-c3ccc(-c4nc5ccc(F)cc5[nH]4)s3)cc2)CC1	inactive
CCOC(=O)NC1=NC(C)(C)N(OCCCOc2cc(Cl)c(Cl)cc2Cl)C(N)=N1	inactive
Cc1ccc(-n2c(=O)c3cccnc3n2CC(=O)Nc2cccc(C)c2C)cc1	inactive
COc1cccc(NC(=O)Cn2c(C)c(C#N)c3ccccc32)c1	inactive
CN(C)CC(O)C(O)(c1ccccc1)c1ccc(F)cc1 (stereo not given)	inactive
Cc1[nH]c(C)c(Cc2ccc(Oc3ccc(OC(F)(F)F)cc3)cc2)c(=O)c1Br	inactive

SMILES	outcome
C=CCC(C)n1ncc2c3c(N)nc(N)nc3ccc21 (stereo not given)	inactive
CC(C)N1CCN(c2ccc(OCCCCN3CCN(c4cccc(Cl)c4Cl)CC3)c(C(F)(F)F)c2)CC1	inactive
FC(F)(F)c1ccc2nc(-c3cccc(-c4cccc(CNCCc5ccncc5)c4)c3)[nH]c2c1	inactive
O=C(C=Cc1ccccc1)Nc1ccc(C#CC=Cc2ccc(NC(=O)C=Cc3ccccc3)cc2)cc1	inactive
CC1CN(Cc2ccccc2)CCN1c1ccc(NC(=O)c2cccs2)cc1 (stereo not given)	inactive
CC1(C)N=C(N)N=C(N)C1c1ccc(Cl)c(Cl)c1 (stereo not given)	inactive
CN1CCC(NCc2ccc(-c3ccc(S(=O)(=O)NCc4ccccc4)cc3)cc2)CC1	inactive
CC(C)CCN1CCC(Oc2cccc(NC(=O)c3ccc(C(F)(F)F)cc3)c2)CC1	inactive
Cc1cccc2[nH]c(-c3ccc(-c4cccc(NC(=O)Cc5cnc[nH]5)c4)cc3)nc12	inactive
O=C(Nc1ccccc1N1CCOCC1)c1ncoc1-c1ccccc1C(F)(F)F	inactive
COc1cccc(C2(c3cccc(OC)c3)N=C(N)N(CCCc3ccccc3)C2=O)c1	inactive
Cc1cccc2[nH]c(-c3ccc(-c4ccc(CN5CCN(CC6CCCN(C)C6)CC5)cc4)cc3)nc12 (stereo not given)	inactive
O=S(=O)(Nc1ccc(CCN2CCC(N3CCCCC3)CC2)cc1)c1ccc2ccccc2c1	inactive
CCCc1ccc(S(=O)(=O)NC2CCN(C(=O)Nc3ccc(I)cc3)CC2)cc1	inactive
CNC(=O)c1cnc(Nc2ccc(N3CCN(C)CC3)c(C)c2)nc1NC	inactive
C[C@H]1CN(Cc2cccc(-c3cc(CNC(=O)c4cccc(CC5CCN(C)CC5)c4)ccc3F)c2)CCN1C	inactive
C=CCn1c(=N)c(C(=O)NC2CCCCC2)cc2c(=O)n3cccc(C)c3nc21	inactive
O=C(/C=C/c1ccc(Cl)c(Cl)c1)N1CCC(CCN2CCc3[nH]c4ccccc4c3C2)CC1	inactive
CCC(C)OC(=O)C1=C(C)NC2=C(C(=O)CC(c3ccc(OC)c(OC)c3)C2)C1c1ccc(O)cc1 (stereo not given)	inactive
CCc1ccc(N2C(=O)C3C(Cc4ccc(OC(C)(C)C)cc4)NC4(C(=O)N(Cc5ccccc5)c5ccc(F)cc54)C3C2=O)cc1 (stereo not given)	inactive
